Hit rate of the full screen: of about 69,000 compounds, about 1,000 (1.4%) showed an effect of 50% or more. The sample holds strong results, similar compounds and a random draw of the others, so the mix is not that of the screen.
Tested on: Leishmania donovani
Assay: Leishmania intramacrophage assay
Assay type: functional, organism-based
Parameters: scale not given: in the data most compounds retested in dose-response had high values

SMILES: Cc1nc(-c2cncnc2C2CCCNC2)no1.Cl.Cl (centres undefined)
- Percent Effect (30.3 µM, […]): 9.405%

SMILES: Nc1cc(N2CCCC(COc3ccc(F)cc3)C2)nc(N)n1 (centres undefined)
- Percent Effect (30.3 µM, […]): -15.02%

SMILES: CCC(C)NC(=O)Cc1c(C)nc2c(c1C)c(=O)[nH]n2C (centres undefined)
- Percent Effect (30 µM, 30.03 µM): -5.579%

SMILES: COc1cc(C(=O)N2CCCC(CNS(C)(=O)=O)C2)cc(OC)c1C (centres undefined)
- Percent Effect (30 µM, 30.03 µM): 16.86%

SMILES: CN(C)CC1CN(Cc2ccc(F)cc2)Cc2nccn2C1.O=C(O)C(F)(F)F.O=C(O)C(F)(F)F (centres undefined)
- Percent Effect (30.3 µM, […]): 6.472%

SMILES: Cc1ccc(CNC2CCN(CCc3ccncc3)CC2)cc1C
- Percent Effect (30 µM, 30.03 µM): 92.66%

SMILES: Cc1cccc(CNC2CCN(CCc3ccncc3)CC2)c1C
- Percent Effect (30.3 µM, […]): 74.34%

SMILES: CC(NC1CCN(CCc2ccncc2)CC1)c1cnn(C(C)C)c1 (centres undefined)
- Percent Effect (30.3 µM, […]): 6.548%

SMILES: N#Cc1ccc(CNC2CCN(CCc3ccncc3)CC2)cc1
- Percent Effect (30.3 µM, […]): 19.38%

SMILES: Cc1ccc(CNC2CCN(CCc3ccncc3)CC2)s1
- Percent Effect (30 µM, 30.03 µM): 45.1%

SMILES: Oc1cccc(CNC2CCN(CCc3ccncc3)CC2)c1
- Percent Effect (30.3 µM, […]): 7.34%

SMILES: COc1ccc(CNC2CCN(CCc3ccncc3)CC2)cc1O
- Percent Effect (30 µM, 30.03 µM): 9.899%

SMILES: COC(=O)C(O)C1CCN(CCc2ccncc2)CC1 (centres undefined)
- Percent Effect (30.3 µM, […]): 9.422%

SMILES: CCCN1CCC(NCc2ccncc2)CC1
- Percent Effect (30.3 µM, […]): -7.602%

SMILES: c1cc(CCN2CCC(NCc3ccsc3)CC2)ccn1
- Percent Effect (30.3 µM, […]): 31.06%

SMILES: Clc1cccc(CNC2CCN(CCc3ccncc3)CC2)c1
- Percent Effect (30.3 µM, […]): 59.66%

SMILES: CSc1ccc(CNC2CCN(CCc3ccncc3)CC2)cc1
- Percent Effect (30.3 µM, […]): 85.89%

SMILES: CC1(c2ccccc2)CCC(=O)N(CCN2CCCOC2=O)C1 (centres undefined)
- Percent Effect (30.3 µM, […]): -24.18%

SMILES: CN(C)C(=O)CN1CCN(C(=O)c2cnn(-c3ccccc3Cl)c2)CC1
- Percent Effect (30 µM): 13.32%

SMILES: CC(C)Cc1ccc(S(=O)(=O)Nc2ccc(=O)n(C)c2)cc1
- Percent Effect (30 µM, 30.03 µM): 40.75%

SMILES: CCOCCN1CCN(c2ccc(C#N)cn2)CC1CC (centres undefined)
- Percent Effect (30.3 µM, […]): 26.65%

SMILES: COCCN1CCC(NCc2ccc(Cl)cc2)C1 (centres undefined)
- Percent Effect (30 µM): 10.13%

SMILES: CC(CNC1CCN(Cc2ccncc2)CC1)c1ccc(F)cc1F (centres undefined)
- Percent Effect (30.3 µM, […]): 10.91%

SMILES: Fc1ccc(CNC2CCN(CCc3ccncc3)CC2)cc1F
- Percent Effect (30.3 µM, […]): 73.28%

SMILES: CC(C#N)CNC(=O)Nc1ccc(Br)cc1 (centres undefined)
- Percent Effect (30.3 µM, […]): 6.996%

SMILES: CC(Cc1cncs1)Nc1ncnc2cccc(F)c12 (centres undefined)
- Percent Effect (30.3 µM, […]): 50.92%

SMILES: CCn1ncc(-c2cc(C(F)(F)F)nc(N3CCC(N)CC3)n2)c1C
- Percent Effect (30.3 µM, […]): 100.6%

SMILES: Cc1ccc(CN2CCCC23CCN(S(=O)(=O)c2ccccc2)C3)o1 (centres undefined)
- Percent Effect (30 µM, 30.03 µM): 49.3%

SMILES: COc1ccc(F)cc1C(C(=O)O)N1CCCN(C2CCCC2)CC1 (centres undefined)
- Percent Effect (30.3 µM, […]): 27.32%

SMILES: CCc1nnc(CNC2CCN(c3ncnc4c(C)csc34)CC2)s1
- Percent Effect (30.3 µM, […]): 52.55%

SMILES: Cc1c(-c2cc(C(F)(F)F)nc(N3CCC(N)CC3)n2)cnn1C
- Percent Effect (30.3 µM, […]): 81.41%

SMILES: N#Cc1cccc(C(=O)N2C[C@H]3CC[C@@H]2CN(C(=O)C2CCC2)C3)c1
- Percent Effect (30.3 µM, […]): 15.5%

SMILES: CC(Nc1nc(-c2ccncc2)nc2c1CCNC2)c1ccccc1 (centres undefined)
- Percent Effect (30.3 µM, […]): 41.34%

SMILES: CCOCC1CN(C(=O)c2cscn2)Cc2cn(C)nc21.O=C(O)C(F)(F)F (centres undefined)
- Percent Effect (30.3 µM, […]): -0.7565%

SMILES: c1ccc(Cn2cc(CNc3ncnc4c3CCNCC4)cn2)cc1
- Percent Effect (30.3 µM, […]): 13.57%

SMILES: Cc1ncnc(NCC(C)N(C)c2ccccc2)c1C (centres undefined)
- Percent Effect (30.3 µM, […]): 57.28%

SMILES: CCc1ccc(-c2cc(C(F)(F)F)nc(N3CCC(N)CC3)n2)cc1
- Percent Effect (30.3 µM, […]): 44.83%

SMILES: CN1CCN(c2ncc3c(=O)n(-c4cccc(F)c4)c(=O)[nH]c3n2)CC1
- Percent Effect (30 µM, 30.03 µM): 19.86%

SMILES: O=C1CCCc2[nH]c(=O)c(C(=O)N3CCc4ccccc4C3)cc21
- Percent Effect (30.3 µM, […]): 0.8668%

SMILES: O=C(Nc1cccc(N2CCN(CC3CC3)CC2)c1)N1CCCC1
- Percent Effect (30.3 µM, […]): 55.96%

SMILES: CCOC(=O)c1ccc(NC(=O)c2cc3c([nH]c2=O)CCCC3)cc1
- Percent Effect (30.3 µM, […]): 34.55%

SMILES: Cc1ccc(OC2(C(=O)O)CCN(C(=O)c3cccc(F)c3)CC2)cn1
- Percent Effect (30.3 µM, […]): -5.312%

SMILES: COC(=O)CCc1c(C)nn(-c2nc(C)cc(=O)[nH]2)c1C
- Percent Effect (30 µM, 30.03 µM): -18.05%

SMILES: COc1cccc(Nc2nc(C3CCNCC3)c3ccccn23)c1.Cl
- Percent Effect (30.3 µM, […]): -2.973%

SMILES: CC1c2ncc(COCC3CC3)n2CCN1C.O=C(O)C(F)(F)F (centres undefined)
- Percent Effect (30.3 µM, […]): 11.79%

SMILES: CC(C)Nc1cccc(C(=O)NCC(O)c2cccc(F)c2)c1 (centres undefined)
- Percent Effect (30.3 µM, […]): 8.412%

SMILES: Cc1ccc(C)c(CSc2nnc([C@@H](N)C(C)C)o2)c1.Cl
- Percent Effect (30.3 µM, […]): -10.46%

SMILES: COc1ncccc1C(=O)N1CC[C@]2(C[C@@H](Oc3cccnc3)CO2)C1.O=C(O)C(F)(F)F.O=C(O)C(F)(F)F
- Percent Effect (30.3 µM, […]): 31.08%

SMILES: COCCCNC(=O)c1c(-n2cnnn2)sc2c1CCC2
- Percent Effect (30.3 µM, […]): 9.721%

From ChEMBL document CHEMBL3988442, “University of Dundee, Small-Polar-MMV Screening Library” (2021)
